In ChEMBL document CHEMBL3988442, “University of Dundee, Small-Polar-MMV Screening Library” (2021):

molecular target: Shiga toxin 2 (Escherichia coli O157:H7) (UniProt P09385+P09386); experiment: E. coli 0.157:H7 Shiga Toxin SOP - stx2 screening assay; assay type: functional; design: scale not given: direction of the effect not stated beside the values; conditions: 30 µM

Compared with `CC(C)Nc1ccc2nc(C3CCN(C(C)C)CC3)nn2c1`, `CC(C)CNC(=O)c1ccc2nnc(C3CCN(S(C)(=O)=O)C3)n2c1` (stereo not given) is higher in Percent Effect: -8.89% for the first, 3.22% for the second.

Compared with `CCCC(Nc1c(C#N)c(=O)n(C)c(=O)n1C)c1ccc(F)cc1F` (stereo not given), `COc1ccc(NC(=O)CCc2c(C)nc3cc(O)nn3c2C)cn1` is lower in Percent Effect: 4.48% for the first, -81.2% for the second.

Going from `CS(=O)(=O)NCCCNC(=O)c1cccc(-n2cccc2)c1` to `Cc1nc(C)c(C(=O)NCCNC(=O)Cc2ccccc2)s1`, the Percent Effect rises from -28.3% to 11.1%.

Going from `Fc1cccc(-c2nc(CN3CCCCC3Cn3cncn3)co2)c1` (stereo not given) to `O=C(c1cnco1)N1CCCC(Cc2cccc3ncccc23)C1` (stereo not given), the Percent Effect falls from 14.4% to -27.4%.

Compared with `O=C(NCCNc1ncccn1)C1CCN(C(=O)C2CC2)CC1`, `Cc1ccc(C(=O)N2CCCC(C(=O)N3CCCCC3)C2)c(O)c1` (stereo not given) is higher in Percent Effect: 14.1% for the first, 20.6% for the second.

First: O=C(Cn1cc(I)cn1)Nc1cccnc1
Second: O=C(C1=CCCC1)N1C[C@@H]2COC[C@]2(COc2cccnc2)C1
The Percent Effect of the first is lower: -36.6% for the first, 1.76% for the second.

Going from `Cc1cc(N2CCC(CC(N)=O)CC2)nc(-c2ccncc2)n1` to `O=C(c1ccc2c(c1)OCO2)N1CCN(c2cnccn2)CC1`, the Percent Effect falls from 0.525% to -14.6%.

Compared with `c1cnn(CCNCc2nnc(C3CC3)o2)c1`, `c1ccc(Cc2noc(CNC3CCc4ncnn4C3)n2)cc1` (stereo not given) is higher in Percent Effect: -28.3% for the first, 2.15% for the second.

Going from `CN(C)CC1CSCCCN1C(=O)c1ccc(=O)[nH]c1` (stereo not given) to `CN(C)c1ccccc1C(=O)N1C[C@@H](CN2CCCCC2)[C@@H](CO)C1`, the Percent Effect rises from 3.65% to 17.7%.

First: CC(C)(O)CN1CCN(C(=O)c2sccc2C2CC2)CC1
Second: CC(C)c1ccsc1C(=O)N1CCCN(Cc2cscn2)CC1
The Percent Effect of the first is lower: 10.1% for the first, 14.7% for the second.

Compared with `CN(C)C(=O)N[C@@H]1CN(Cc2ccc3c(c2)OCO3)[C@@H]2CCCO[C@@H]21`, `Cc1ccc(N(C)C2CCN(C(=O)CCc3ccco3)CC2)nn1` is higher in Percent Effect: -7.65% for the first, -5.22% for the second.

Going from `Cc1ccccc1C1(C(=O)NCCN2CCCC2)CCOCC1` to `Cc1occc1C(=O)N1CCCC2(CCN(CCN3CCCC3)C2=O)C1` (stereo not given), the Percent Effect falls from 12.4% to -29.2%.

First: Cc1nc(CN2CCN(C(=O)c3ccn(C)c(=O)c3)CC2)cs1
Second: CC(C)(C)n1cc(C(=O)N2CCCN(Cc3cccs3)CC2)cn1
The Percent Effect of the first is lower: -43.8% for the first, 35.3% for the second.

Compared with `COc1cc(S(=O)(=O)N2CCCc3ccccc32)cc(C(=O)O)c1OC`, `CN1CCN(C(=O)c2ccc(=O)n(C)c2)Cc2ccccc21` is lower in Percent Effect: -8.55% for the first, -29.2% for the second.

Going from `O=C1N(CCCc2ccccc2)CCCC1(O)CNCc1ccccc1` (stereo not given) to `COCCC(=O)N1CCC2(COCc3cnc(-c4ccccc4)nc32)C1` (stereo not given), the Percent Effect rises from -10.3% to -3.09%.

Going from `CC(=O)N1CCn2cc(CNC(=O)c3cccn3C)nc2C1` to `CCCn1[nH]cc/c1=N\C(=O)CN1CCc2cnc(CC)nc2C1`, the Percent Effect rises from -9.92% to -6.51%.

First: CNc1nc(CNC(=O)Nc2cccc(F)c2)cs1
Second: CCC(C)(NCC(=O)N(c1ccccc1)C(C)C)c1nc(C)cs1 (stereo not given)
The Percent Effect of the first is higher: -9.25% for the first, -25.8% for the second.

Compared with `CC(C)C(C(=O)N1CCCN(Cc2cnn(C)c2)CC1)n1cncn1` (stereo not given), `CN(C)c1ncc(CN2CCC(c3nnsc3S(C)(=O)=O)CC2)cn1` is higher in Percent Effect: -40.5% for the first, 1.96% for the second.

First: CCn1cnnc1C1CCN(C(=O)c2ccccc2OC)CC1
Second: CCOC(=O)NC(CNC(=O)c1ccccn1)CC(C)C (stereo not given)
The Percent Effect of the first is higher: 14.1% for the first, -4.01% for the second.

First: CC(C)c1cc2c(O)nc(CSCC(=O)O)nc2s1
Second: Clc1ccccc1C1(c2ccnc(-c3ccncc3)n2)CCNCC1
The Percent Effect of the first is higher: -12.1% for the first, -43.2% for the second.
